# Measured values: ChEMBL document CHEMBL1961873, “Compounds: GSK PKIS; Assays: Nanosyn kinase panel” (2012)
# What was measured:
# [1] = biological target: Sphingosine kinase 1 (Homo sapiens) (UniProt Q9NYA1); conditions: at 1 µM;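 further: mean SPHK1 inhibition value reported from the GSK PKIS kinase panel screen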
# [2] = biological target: T1, Sphingosine kinase 2 (Homo sapiens) (UniProt Q9NRA0); conditions: at 0.1 µM
# T1 sequence (whole entry): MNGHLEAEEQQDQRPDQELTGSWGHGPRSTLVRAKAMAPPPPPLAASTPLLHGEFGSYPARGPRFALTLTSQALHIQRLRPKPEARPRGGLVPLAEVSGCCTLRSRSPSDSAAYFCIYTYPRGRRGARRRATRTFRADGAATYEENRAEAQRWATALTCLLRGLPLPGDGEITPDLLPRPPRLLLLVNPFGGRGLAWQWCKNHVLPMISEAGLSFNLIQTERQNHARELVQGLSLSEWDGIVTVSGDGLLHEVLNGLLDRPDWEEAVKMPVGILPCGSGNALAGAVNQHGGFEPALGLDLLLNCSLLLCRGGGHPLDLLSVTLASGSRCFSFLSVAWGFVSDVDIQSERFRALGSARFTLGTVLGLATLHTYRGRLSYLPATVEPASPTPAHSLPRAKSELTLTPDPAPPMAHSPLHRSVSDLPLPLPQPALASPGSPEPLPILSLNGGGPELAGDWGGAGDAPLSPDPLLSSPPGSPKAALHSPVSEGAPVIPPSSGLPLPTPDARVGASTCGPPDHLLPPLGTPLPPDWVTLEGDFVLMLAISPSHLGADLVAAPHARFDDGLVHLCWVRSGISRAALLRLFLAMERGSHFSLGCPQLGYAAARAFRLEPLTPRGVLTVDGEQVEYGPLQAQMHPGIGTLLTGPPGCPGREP
# [3] = biological target: T1, Sphingosine kinase 2 (Homo sapiens); conditions: at 1 µM
# [4] = biological target: Casein kinase II subunit alpha (Homo sapiens) (UniProt P68400); conditions: at 0.1 µM
# Chain of Casein kinase II subunit alpha (Homo sapiens) (P68400 whole entry, looked up): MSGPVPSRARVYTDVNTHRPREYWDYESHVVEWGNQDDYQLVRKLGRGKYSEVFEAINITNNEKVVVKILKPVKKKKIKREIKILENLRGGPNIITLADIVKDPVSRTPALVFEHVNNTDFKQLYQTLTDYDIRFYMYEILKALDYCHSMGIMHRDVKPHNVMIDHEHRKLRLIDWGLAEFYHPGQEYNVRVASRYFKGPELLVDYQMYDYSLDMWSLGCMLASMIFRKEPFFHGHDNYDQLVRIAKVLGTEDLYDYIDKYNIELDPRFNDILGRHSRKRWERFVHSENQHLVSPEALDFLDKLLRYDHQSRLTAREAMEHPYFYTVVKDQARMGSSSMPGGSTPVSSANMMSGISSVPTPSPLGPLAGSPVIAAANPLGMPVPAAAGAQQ
# [5] = biological target: Casein kinase II subunit alpha (Homo sapiens) (UniProt P68400); conditions: at 1 µM
# [6] = biological target: T2, Inhibitor of nuclear factor kappa-B kinase subunit alpha (Homo sapiens) (UniProt O15111); conditions: at 0.1 µM
# T2 sequence (whole entry): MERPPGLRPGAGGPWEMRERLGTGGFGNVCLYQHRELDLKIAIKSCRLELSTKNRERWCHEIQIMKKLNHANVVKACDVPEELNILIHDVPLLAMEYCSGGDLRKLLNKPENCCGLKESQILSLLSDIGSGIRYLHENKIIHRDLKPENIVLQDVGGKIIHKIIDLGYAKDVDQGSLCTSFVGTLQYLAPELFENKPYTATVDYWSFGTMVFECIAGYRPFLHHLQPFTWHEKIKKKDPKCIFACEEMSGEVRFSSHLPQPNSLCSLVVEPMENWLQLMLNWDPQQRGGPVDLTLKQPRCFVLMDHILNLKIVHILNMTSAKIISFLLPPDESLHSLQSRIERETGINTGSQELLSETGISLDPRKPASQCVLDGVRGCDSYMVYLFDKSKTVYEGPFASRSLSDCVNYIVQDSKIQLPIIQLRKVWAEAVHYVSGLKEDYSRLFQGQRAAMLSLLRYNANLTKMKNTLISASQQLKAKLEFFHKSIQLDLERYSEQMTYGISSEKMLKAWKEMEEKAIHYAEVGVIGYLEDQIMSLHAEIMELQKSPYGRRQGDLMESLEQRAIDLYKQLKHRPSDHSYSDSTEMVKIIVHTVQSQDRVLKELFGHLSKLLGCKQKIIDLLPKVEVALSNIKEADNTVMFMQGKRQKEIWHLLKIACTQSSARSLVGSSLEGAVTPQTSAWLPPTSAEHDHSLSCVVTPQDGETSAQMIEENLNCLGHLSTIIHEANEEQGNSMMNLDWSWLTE
# [7] = biological target: T2, Inhibitor of nuclear factor kappa-B kinase subunit alpha (Homo sapiens); conditions: at 1 µM
# [8] = biological target: T3, Inhibitor of nuclear factor kappa-B kinase subunit beta (Homo sapiens) (UniProt O14920); conditions: at 0.1 µM
# T3 sequence (whole entry): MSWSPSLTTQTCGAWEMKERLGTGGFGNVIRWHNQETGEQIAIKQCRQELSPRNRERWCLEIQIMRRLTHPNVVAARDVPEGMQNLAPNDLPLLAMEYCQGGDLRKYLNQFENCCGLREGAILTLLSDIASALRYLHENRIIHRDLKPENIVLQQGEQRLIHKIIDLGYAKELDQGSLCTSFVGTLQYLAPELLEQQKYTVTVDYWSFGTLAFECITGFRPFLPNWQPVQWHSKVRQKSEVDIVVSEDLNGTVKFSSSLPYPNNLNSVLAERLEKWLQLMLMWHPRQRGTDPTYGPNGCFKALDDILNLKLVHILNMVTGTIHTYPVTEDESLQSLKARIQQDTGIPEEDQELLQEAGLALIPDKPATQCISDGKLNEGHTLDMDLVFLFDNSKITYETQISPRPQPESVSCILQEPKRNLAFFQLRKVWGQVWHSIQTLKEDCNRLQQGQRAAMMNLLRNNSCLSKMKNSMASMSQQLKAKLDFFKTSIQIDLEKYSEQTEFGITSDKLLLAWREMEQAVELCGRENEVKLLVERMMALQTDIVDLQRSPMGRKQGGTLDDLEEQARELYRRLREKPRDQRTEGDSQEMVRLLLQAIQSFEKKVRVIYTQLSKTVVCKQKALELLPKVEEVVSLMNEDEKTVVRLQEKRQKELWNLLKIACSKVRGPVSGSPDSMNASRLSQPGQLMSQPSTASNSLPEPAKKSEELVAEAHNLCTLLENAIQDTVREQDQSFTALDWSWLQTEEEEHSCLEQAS
# [9] = biological target: T3, Inhibitor of nuclear factor kappa-B kinase subunit beta (Homo sapiens); conditions: at 1 µM
# [10] = biological target: T4, Inhibitor of nuclear factor kappa-B kinase subunit epsilon (Homo sapiens) (UniProt Q14164); conditions: at 0.1 µM;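 further: mean inhibition of IKKε reported, from the GSK PKIS dataset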
# T4 sequence (whole entry): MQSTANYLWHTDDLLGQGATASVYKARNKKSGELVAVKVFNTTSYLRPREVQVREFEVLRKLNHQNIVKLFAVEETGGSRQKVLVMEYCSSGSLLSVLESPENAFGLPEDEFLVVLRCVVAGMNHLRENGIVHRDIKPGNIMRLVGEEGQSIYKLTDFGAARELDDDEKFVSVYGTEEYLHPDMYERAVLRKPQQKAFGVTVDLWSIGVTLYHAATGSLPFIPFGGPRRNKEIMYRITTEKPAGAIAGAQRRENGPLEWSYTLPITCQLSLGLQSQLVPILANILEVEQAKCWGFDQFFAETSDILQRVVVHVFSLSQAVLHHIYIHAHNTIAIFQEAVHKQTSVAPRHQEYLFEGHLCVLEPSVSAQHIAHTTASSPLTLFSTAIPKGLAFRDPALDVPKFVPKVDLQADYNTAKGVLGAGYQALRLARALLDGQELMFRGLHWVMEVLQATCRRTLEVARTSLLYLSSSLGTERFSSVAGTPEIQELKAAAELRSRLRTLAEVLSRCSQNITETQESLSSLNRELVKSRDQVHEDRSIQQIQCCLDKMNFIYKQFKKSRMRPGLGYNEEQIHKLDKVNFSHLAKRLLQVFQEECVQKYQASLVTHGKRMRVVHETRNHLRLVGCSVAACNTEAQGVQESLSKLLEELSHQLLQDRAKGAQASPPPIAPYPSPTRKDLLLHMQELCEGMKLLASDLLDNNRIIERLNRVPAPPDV
# Chain of Sphingosine kinase 1 (Homo sapiens) (Q9NYA1 whole entry): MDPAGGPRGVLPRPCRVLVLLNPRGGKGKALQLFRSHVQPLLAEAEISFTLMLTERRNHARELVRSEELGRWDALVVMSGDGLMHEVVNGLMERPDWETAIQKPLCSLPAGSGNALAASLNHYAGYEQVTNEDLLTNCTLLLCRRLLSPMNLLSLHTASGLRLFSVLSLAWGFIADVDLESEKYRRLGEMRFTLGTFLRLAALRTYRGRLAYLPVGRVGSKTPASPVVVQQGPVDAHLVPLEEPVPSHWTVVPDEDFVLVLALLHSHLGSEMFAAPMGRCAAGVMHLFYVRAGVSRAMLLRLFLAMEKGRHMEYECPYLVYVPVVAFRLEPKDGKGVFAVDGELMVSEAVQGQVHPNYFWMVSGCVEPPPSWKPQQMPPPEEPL
smiles,measurement,setting,value
Cc1cc(O)cc(C)c1/C=C/c1cncc(C(=O)OC(C)(C)C)c1,inhibition,[1],-1.82%
same,inhibition,[2],0.51%
same,inhibition,[3],0%
same,inhibition,[4],4.48%
same,inhibition,[5],7.86%
same,inhibition,[6],2.35%
same,inhibition,[7],1.81%
same,inhibition,[8],2.36%
same,inhibition,[9],2.32%
same,inhibition,[10],4.19%
